An excerpt weighted towards active compounds, which were near 10% of everything screened.
G9a inh: qHTS Assay for Inhibitors of Histone Lysine Methyltransferase G9a; Histone-lysine N-methyltransferase EHMT2 (Homo sapiens), Q96KQ7; G9a H3K9 monomethylation, AlphaScreen, 2 h; Potency, µM (highest dose often 102 µM), inactives show at the top dose activity, negative = inhibition, usual class: inhibitors; 8.8% of 350,000 active; AID 504332, 2011; also: potency is read from the fitted curve at half-maximal effect; % is scaled to controls: 0 for no effect and ±100 for the full control effect; nearly all actives have a fitted effect of over 75% in size
Target sequence (Q96KQ7 913-1193 limits assumed): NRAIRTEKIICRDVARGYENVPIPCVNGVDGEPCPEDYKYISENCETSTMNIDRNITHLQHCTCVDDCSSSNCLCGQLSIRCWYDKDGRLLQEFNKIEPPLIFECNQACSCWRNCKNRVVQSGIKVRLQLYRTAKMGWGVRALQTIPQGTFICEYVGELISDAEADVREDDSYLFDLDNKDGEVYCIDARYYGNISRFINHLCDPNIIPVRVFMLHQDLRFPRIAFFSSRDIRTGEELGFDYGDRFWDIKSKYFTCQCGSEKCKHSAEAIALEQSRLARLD
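AlphaScreen detection with an anti-monomethyl H3K9 antibody quantified product after a 2 h room-temperature reaction containing 500 nM biotinylated H3K9 peptide, 20 µM SAM and 20 nM enzyme, which had been preincubated 15 min with compound.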
JMJD2A Tudor: qHTS Assay for Inhibitors of JMJD2A-Tudor Domain | Lysine-specific demethylase 4A (Homo sapiens), O75164 | AlphaScreen JMJD2A-Tudor / H3K4me3 peptide binding | Potency, µM (highest dose often 114 µM), for inactives: at the highest dose activity change, negative = inhibition, hits mostly inhibitors | 4.4% of 390,000 active; also: potency is read from the fitted curve at half-maximal effect; % is scaled to controls: 0 for no effect and ±100 for the full control effect; nearly all actives have a fitted effect of over 50% in size
HP1b chromo inh: HTS for Inhibitors of HP1-beta Chromodomain Interactions with Methylated Histone Tails; AlphaScreen HP1-beta / biotin-H3K9me3 peptide binding; Potency, µM (titrated, usually from 114 µM), inactives show top-dose activity change, negative = inhibition, hits mostly inhibitors; 0.56% of 390,000 active; also: potency is read from the fitted curve at half-maximal effect; nearly all actives have a fitted effect of over 70% in size
Target sequence (P83916 whole entry, looked up): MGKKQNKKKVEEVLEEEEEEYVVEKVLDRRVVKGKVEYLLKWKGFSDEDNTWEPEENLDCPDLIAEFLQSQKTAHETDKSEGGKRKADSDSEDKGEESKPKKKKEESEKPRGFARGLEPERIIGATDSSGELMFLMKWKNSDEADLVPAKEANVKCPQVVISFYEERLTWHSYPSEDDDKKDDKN
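HP1-beta protein (50 nM final) preincubated 30 min at room temperature with biotinylated H3(1-18)K9me3 peptide (50 nM) in PBS pH 7.4, 0.01% Tween-20, then compound added for 30 min. AlphaScreen streptavidin donor/nickel chelate acceptor beads (10 ug/mL final), 30 min dark, luminescence read.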
BAZ2B inh: qHTS Assay for Inhibitors of BAZ2B | AlphaScreen BAZ2B-H3K14Ac peptide displacement | Potency, µM (doses to about 114 µM), for inactives: top-dose activity change, negative = inhibition, usual class: inhibitors | Bromodomain adjacent to zinc finger domain protein 2B (Homo sapiens), Q9UIF8 | 4.4% of 360,000 active; also: potency is read from the fitted curve at half-maximal effect; % is scaled to controls: 0 for no effect and ±100 for the full control effect; nearly all actives have a fitted effect of over 60% in size
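In this displacement format the biotinylated H3(5-23) peptide acetylated at Lys14 serves as ligand at 50 nM, with BAZ2B at 50 nM in PBS pH 7.4 containing 0.01% Tween-20. Donor and acceptor beads are 10 ug/mL final.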
Six1-Eya2 inh: qHTS Assay for Inhibitors of the Six1/Eya2 Interaction. 0.56% of 360,000 active. AID 651725, 2012. activity change, % (test concentration not listed). Homeobox protein SIX1 (Homo sapiens) + Protein phosphatase EYA2 (Homo sapiens), …. AlphaScreen GST-Six1/His-Eya2 binding, biochemical; hits give low values; in the data active = activity change below about -65%; inconclusive = mostly about -30% to -63%; also: % is scaled to controls: 0 for no effect and ±100 for the full control effect
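Homogeneous AlphaScreen proximity assay pairing GST-Six1 with His-tagged Eya2 (added as 5X mix: 250 nM and 500 nM) in 50 mM Tris pH 8.0, 300 mM NaCl, 1 mM TCEP. Glutathione donor and nickel acceptor beads; 1 h, 37 °C, dark.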
CtBP-E1A inh: qHTS Assay for Inhibitors of the CtBP/E1A Interaction; AlphaScreen GST-E1A/His-CtBP binding, 1536-well; hits give low values; CtBP / adenovirus E1A interaction (AlphaScreen); 0.49% of 340,000 active; activity change, % (concentration not given with the values); in the data active = activity change below about -65%; inconclusive = mostly about -30% to -63%; also: % is scaled to controls: 0 for no effect and ±100 for the full control effect
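Protein mix (5X: 125 nM each GST-E1A, His-CtBP) was incubated with pinned compound 2 h at 37 deg C in dark, in 50 mM Tris pH 8.0 buffer with 300 mM NaCl. Glutathione donor and nickel acceptor beads followed; AlphaScreen signal read after 1 h.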
An asterisk follows results filed as active; ? = inconclusive; . = no result given; [ ] = another dose, or the depositor's remark. Unless noted, calls follow the shape of the dose curve; as a rule, active = well fitted inhibition curve with a large enough effect; inconclusive = small, poorly fitted or top-dose-only effect; inactive = no such curve, though single readings can be large or run the other way.

SMILES | G9a inh | JMJD2A Tudor | HP1b chromo inh | BAZ2B inh | Six1-Eya2 inh | CtBP-E1A inh
CCC1=C(c2ccc(C)cc2)S(=O)(=O)N=C1N1CCC(C(=O)Nc2ccccc2C(=O)OC)CC1 | 8.6%[59 µM] | -28.3% | ? | -13.9% | . | .
COC(=O)c1ccc2c(=O)n(Cc3ccc4c(c3)OCO4)c(=S)[nH]c2c1 | 24.5% | -10.1% | 45.4% | -3.8% | 9.6 | .
O=C(Nc1ccc(N2CCN(C(=O)c3cccs3)CC2)c(Cl)c1)c1ccco1 | -1.3% | -12.2% | 17.0% | -3.1% | -4.3 | -9.4
Cc1ccc(OCC(O)CN2CCN(c3ccc(C)cc3)CC2)cc1 (centres undefined) | -16.8% | -23.5% | 17.4% | -30.9% | -12.0 | -2.6
S=c1[nH]nc(-c2ccco2)n1/N=C/C(Cl)=C/c1ccccc1 | 4.47µM* | ? | ? | ? | -8.6 | 2.9
Cc1ccc(C(=O)NC(=S)N2CCN(C)CC2)cc1 | 32.4%[2.33 µM] | -16.7% | 7.5% | ? | 10.9 | 3.8
O=C(O)CCCNS(=O)(=O)c1cccc2nsnc12 | ? | -7.6% | 33.5% | -6.1% | -3.2 | 2.3
O=C(O)c1ccccc1CSc1ncccc1C(=O)O | 20µM* | 20µM* | 3.2% | -25.7% | 1.9 | 0.0
COc1ccc(SC[C@H](Cc2ccccc2)N2CC[C@@H](C(C)(C)C)CCC2=O)cc1 | 16.3%[2.33 µM] | 1.4% | 65.0% | -2.4% | -7.9 | -8.7
CCN=C1S/C(=C/c2ccc(-c3ccc(F)cc3)o2)C(=O)N1CC | 35.5µM* | 28.5% | 35.6% | -32.5% | 14.9 | 23.5
CCCn1nnc(NC(=O)C(C)C)n1 | . | -7.4% | 32.7% | 2.9% | 3.0 | 1.2
Cc1ccc2c(nc3s/c(=C/c4cccs4)c(=O)n32)c1C | 7.94µM* | ? | -13.0% | . | 5.7 | 0.7
c1cnc(N2CCN(Cc3ccc4c(c3)OCO4)CC2)nc1 | 0.5%[59 µM] | -16.5% | 21.6% | -16.7% | -2.7 | -4.0
Cn1nnc(NC(=S)NC(=O)c2ccc(-c3ccc(Br)cc3)o2)n1 | ? | -3.9% | -7.2% | -12.8% | -71.8* | -69.5*
Cc1ccc(S(=O)(=O)c2nc(-c3cccs3)oc2SCc2ccc(F)cc2)cc1 | 0.0%[59 µM] | 5.5% | 46.6% | 0.8% | . | .
CN1CCN(c2ccc([N+](=O)[O-])cc2NC(=O)c2ccco2)CC1 | 13.2% | -14.5% | 20.5% | -2.6% | 3.6 | 3.2
CCOCCOC(=O)c1[nH]c2c(c1C)C(=O)CC(c1ccc(OC)c(OC)c1)C2 (centres undefined) | 8.9% | -16.8% | -16.9% | -21.0% | -6.3 | -2.5
CC(=O)c1ccc(N2CCN(c3ccc(S(=O)(=O)NCCCN(C)C)cc3[N+](=O)[O-])CC2)cc1 | ? | ? | -5.8% | . | -8.1 | -12.5
COc1cccc(CC(=O)OC(C)C(=O)Nc2ccc(N3CCOCC3)cc2)c1 (centres undefined) | 50.1µM* | -25.2% | -8.9% | 3.7% | -4.9 | -12.0
Cc1ccc(C)c(N2CCN(S(=O)(=O)c3ccc4oc(=O)c5ncn(C)c5c4c3)CC2)c1 | -7.1%[59 µM] | -8.6% | 12.8% | -1.2% | . | .
COc1cc2c(cc1OC)CN(C(=O)c1ccc3[nH]c(C)c(C)c3c1)CC2 | . | ? | -27.4% | 50.1µM* | -14.9 | -6.4
CC1CN(C(=S)NC(=O)c2ccc(Cl)cc2)CC(C)O1 (centres undefined) | 44.7µM* | -17.2% | 23.8% | -21.4% | 0.8 | -4.6
Cc1cc(Cl)cc(C)c1OCCn1ccnc1 | -12.1% | -26.8% | 28.1% | -37.0% | -4.3 | 2.4
COc1cccc(NC(=O)CCC2CCN(C(=O)C(OC)c3ccccc3)CC2)c1 (centres undefined) | . | . | . | . | -8.2 | -2.9
CNc1nc(C23CC4CC(CC(C4)C2)C3)cs1 | 31.6µM* | -19.9% | -4.8% | -2.9% | -16.8 | -6.4
